Rows were chosen to be rich in hits. Some 7.8% of all compounds tested hit in one or more screens of this group.
NOMO-1 viab – STK33 inhibitor candidate reducing NOMO-1 cell viability | NOMO-1 AML viability, CellTiter-Glo luminescence, 72 h | inhibition, % (test concentration not listed) | actives 7.5% (n = 37,000); in the data active = inhibition above about 80%; inconclusive = no clear call, values can overlap the other calls
Shh pathway inh – Sonic Hedgehog pathway inhibition | Shh-LIGHT2 Gli-luciferase reporter, 30 h | inhibition, % (concentration not given with the values) | actives 2.1% (n = 22,000) | AID 2313;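 active = mean inhibition across valid replicates above about 65%, limit read from the data; inconclusive = mean under the limit, yet half or more replicates past it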;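 note: pathway switched on by Shh-conditioned medium diluted 1 in 25 in low serum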
MITF inhib – inhibitors of MITF. TRPM1 promoter luciferase, luminescence, 24 h. inhibition, % (test concentration not listed). actives 0.28% (n = 37,000). AID 2240; in the data active = inhibition above about 85%; inconclusive = no clear call, values can overlap the other calls; inactive = below about 68%;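 note: human melanocyte line stably carrying TRPM1 promoter luciferase reporter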
* marks the source's active call; other numbers are inactive results; u = inconclusive; x = no result given; ! = not active in a repeat.

SMILES | NOMO-1 viab | Shh pathway inh | MITF inhib
C[C@@H]1CCCCO[C@@H](CN(C)Cc2ccc(C(=O)Nc3ccccc3N)cc2)[C@@H](C)CN([C@H](C)CO)C(=O)c2cc(NS(=O)(=O)c3ccccc3)ccc2O1 | 140* | x | 16
CSc1ccc2c(c1)C(N1CCN(C)CC1)Cc1ccccc1S2 (stereo unspecified) | 143*! | 70* | -16
COc1ccc(NC(=O)CCCN2C(=O)c3ccccc3C2=O)c(OC)c1 | -8 | x | -42
CCCOc1ccc(-c2nc(SCC(N)=O)n[nH]2)cc1 | 14 | x | -70
OC(Cn1nnc2ccccc21)Cn1c2ccc(Cl)cc2c2cc(Cl)ccc21 (stereo unspecified) | 43 | x | -7
O=C(c1ccccc1)N(c1ccccc1)c1ccccc1 | 39 | 50 | 13
O=C(CS(=O)c1ccc(C(F)(F)F)cc1[N+](=O)[O-])Oc1ccc(C2CCCCC2)cc1 (stereo unspecified) | 121* | x | -4
N#C/C(=C\c1ccc(O)c(O)c1)C(=O)NCCCNC(=O)/C(C#N)=C/c1ccc(O)c(O)c1 | 31 | -9 | -10
Cc1ccc(OCCCSc2nc(C)cc(=O)[nH]2)c(I)c1 | 15 | x | -2
COC(=O)c1ccccc1NC(=O)c1cc(-c2ccccn2)nc2c(C)c(Cl)ccc12 | 22 | x | 0
O=C1/C(=C/c2ccc(-c3nn[nH]n3)cc2)C(c2ccccc2)Oc2ccccc21 (stereo unspecified) | 57 | 74* | 11
COC(=O)CCc1[nH]c2ccccc2c1Sc1ccccc1 | 140* | -11 | 14
CC(C)(O)CCC(=O)C(C)(O)C1C(O)CC2(C)C3CC=C4C(CC(OC5OC(CO)C(O)C(O)C5O)C(O)C4(C)C)C3(C)CCC12C (stereo unspecified) | x | -19 | x
CCN(CC(=O)Nc1cccc(SC)c1)S(=O)(=O)c1ccc2ccccc2c1 | 2 | x | 6
COC(=O)C(CC(C)C)NS(=O)(=O)c1ccc(-c2nnc(SC)n2C)s1 (stereo unspecified) | 119* | 3 | 8
CC1CCN(S(=O)(=O)c2cccc(C(=O)NC(C)(C)CO)c2)CC1 | 6 | x | 8
O[C@H]1C=C2CCN3Cc4cc5c(cc4C(C23)[C@@H]1O)OCO5 (stereo partly specified) | 110* | 99* | 63
COc1ccc(C)cc1NC(=O)C(C)NS(=O)(=O)c1ccc(Cl)cc1 (stereo unspecified) | -1 | x | 1
CSc1cccc(NC(=O)Cn2cc(Br)c([N+](=O)[O-])n2)c1 | 7 | x | 12
C[C@H]1CN([C@@H](C)CO)C(=O)c2cccc(NC(=O)Nc3ccc(F)cc3)c2O[C@@H]1CN(C)Cc1ccc(C(F)(F)F)cc1 | 57 | 0 | 38
Oc1c(C(Nc2ccccn2)c2cccc(F)c2)cc(Cl)c2cccnc12 (stereo unspecified) | 113* | x | 57
O=C(CSc1nc(-c2ccccc2)c2cc(Cl)ccc2n1)N1N=CCC1c1ccccc1 (stereo unspecified) | 43 | x | 20
C[C@@H]1CCCCO[C@H](CN(C)S(=O)(=O)c2ccccc2)[C@@H](C)CN([C@H](C)CO)C(=O)c2cc(NC(=O)c3ccccc3)ccc2O1 | 4 | 4 | 3
COc1ccc2c(c1)CCC1C2CCC2(C)C(=O)CCC12 (stereo unspecified) | 24 | 16 | -36
COc1ccc2c(c1)O[C@H]1c3ccc(O)cc3OC[C@@H]21 | 20 | -27 | -5
SMILES | NOMO-1 viab | Shh pathway inh | MITF inhib
COc1cc2oc(-c3ccc(O)c(O)c3)c(OC)c(=O)c2c(O)c1OC | x | -24 | x
COc1cccc(N2C(=O)CC(SCC(=O)Nc3ccc4ccccc4c3)C2=O)c1 (stereo unspecified) | 23 | 4 | -12
O=C(Nc1nc(-c2ccccc2)cs1)C12CC3CC(CC(C3)C1)C2 | 108* | -86 | -20
C[C@@H]1CN([C@@H](C)CO)C(=O)c2cccc(NC(=O)c3nc4ccccc4s3)c2O[C@@H]1CN(C)S(=O)(=O)c1ccc(Cl)cc1 | 113* | 20 | 60
OC(COc1ccc(F)cc1)(c1ccc(Cl)cc1)c1ccc(Cl)cc1 | 121* | 75* | 38
C[C@@H]1CCCCO[C@@H](CN(C)S(=O)(=O)c2ccc(F)cc2)[C@@H](C)CN([C@H](C)CO)C(=O)c2cc(NS(=O)(=O)c3ccc(F)cc3)ccc2O1 | 68 | -16 | 46
O=C(NCc1ccccn1)c1cnn2c1NC(c1cccs1)CC2C(F)(F)F (stereo unspecified) | 1 | x | 4
C[C@@H]1CN([C@H](C)CO)C(=O)Cc2cc(NC(=O)CCN3CCOCC3)ccc2O[C@@H]1CN(C)Cc1ccc(C(=O)O)cc1 | -6 | -32 | -17
Cc1ccc(S(=O)(=O)N(C)C[C@@H]2Oc3ccc(NC(=O)Nc4ccccc4)cc3CC(=O)N([C@@H](C)CO)C[C@@H]2C)cc1 | 124* | -12 | 35
CC(=O)Nc1ccccc1NC(=O)COc1ccc(C(C)(C)C)cc1Br | 46 | x | 24
COc1ccc(-n2c(=S)[nH]c3cc(C(=O)N4CCN(c5ccccc5)CC4)ccc3c2=O)cc1 | 9 | 3 | -5
CCOc1ccc(-n2nc3ccc(NC(=O)COc4ccccc4Cl)cc3n2)cc1 | 58 | x | 2
CC1CCC/C=C2\C(=O)C=CC3OC(/C=C/C=C/C=C/C(=O)O)=C(C(=O)O1)C23 (stereo unspecified) | 122* | 14 | -6
C[C@H](CO)N1C[C@H](C)[C@H](CN(C)Cc2ccccc2)Oc2c(NC(=O)c3nc4ccccc4s3)cccc2C1=O | 45 | 15 | -1
Cc1ccc(NC(=O)CSc2nnc(-c3cccnc3)n2-c2ccc(Br)cc2)cc1F | 33 | x | -19
Cc1ccc([N+](=O)[O-])cc1NC(=O)CN(c1cc(C(F)(F)F)ccc1Cl)S(C)(=O)=O | 22 | x | -16
CC(C)Oc1ccccc1-c1nc(SCC(N)=O)n[nH]1 | 24 | x | -16
COc1ccc(C(c2ccc3cccnc3c2O)N2CCOCC2)cc1 (stereo unspecified) | 118* | 68* | 51
CCOC(=O)c1cnc(S/C=C/C(=O)c2ccc(C)cc2)nc1N | 120* | 33 | 30
CCn1c(SCC(=O)c2ccc(Br)cc2)nnc1-c1cccc(N)c1 | 38 | x | 3
C[C@@H]1CN([C@H](C)CO)C(=O)Cc2cc(NS(=O)(=O)c3ccc(Cl)cc3)ccc2O[C@H]1CN(C)Cc1ccc(Cl)c(Cl)c1 | 105* | 28 | 18
C[C@H](CO)N1C[C@H](C)[C@H](CN(C)C(=O)Nc2cccc3ccccc23)Oc2c(NC(=O)Nc3ccc(C(F)(F)F)cc3)cccc2C1=O | 77 | -8 | 35
C[C@@H]1CCCCO[C@@H](CN(C)Cc2ccc3c(c2)OCO3)[C@@H](C)CN([C@H](C)CO)C(=O)c2cc(NC(=O)Nc3ccc4c(c3)OCO4)ccc2O1 | 50 | 68* | 9
O=C(N1CC(Oc2ccc(Cl)cc2)C1)N1CC(Oc2ccc(Cl)cc2)C1 | 30 | 33 | 22
Cc1ccccc1OCC(=O)NCC(=O)O | 18 | x | -30
COc1ccc(N(CC(=O)Nc2ccccc2-c2ccccc2)S(C)(=O)=O)cc1 | 0 | x | -45
Cc1cccc(C)c1NC(=O)CN(c1ccc(Cl)c(C(F)(F)F)c1)S(C)(=O)=O | -7 | x | 9
COc1ccccc1OCC(=O)Nc1cc(Cl)ccc1O | 29 | x | 36
COc1ccc(C2OCC3C(c4cc(OC)c5c(c4)OCO5)OCC23)cc1OC (stereo unspecified) | 5 | -15 | -31
Cn1cnnc1SCC(=O)N1c2ccccc2Sc2ccc(C(F)(F)F)cc21 | 7 | x | -13
